According to ChEMBL document CHEMBL4513146, “CO-ADD screening of Karazin Kharkiv National University (Ukraine) compounds”:
Measured potencies and affinities stand elsewhere.

What was measured:
Staphylococcus aureus = details: Concentration 32 ug.mL-1;; ASSAY_TEST Inhibition of Bacterial Growth; detection method Absorption (OD600); MEDIA CAMHB; plate type 384well; NBS; CORNING #3640; time 18 hr
Escherichia coli = details: Concentration 32 ug.mL-1;; ASSAY_TEST Inhibition of Bacterial Growth; detection method Absorption (OD600); MEDIA CAMHB; plate type 384well; NBS; CORNING #3640; time 18 hr

Row | SMILES | Inhibition (Staphylococcus aureus) [%] | Inhibition (Escherichia coli) [%]
1 | COc1cccc(Oc2nccn3c(=O)n(CC(=O)NCc4ccccc4Cl)nc23)c1 | 11.84 | 2.87
2 | COc1ccccc1N1CCN(C(=O)CSc2nc3ccccc3n3c(C(C)C)nnc23)CC1 | 1.01 | 3.41
3 | CC(=O)c1ccc(NC(=O)Cn2nc3ccc(-c4ccccc4)nn3c2=O)cc1 | 7.56 | -5.17
4 | O=C(Cn1nc2c(N3CCOCC3)nccn2c1=O)NCc1ccc(F)cc1 | 19.72 | 0.87
5 | O=C(Cn1nc2c(SC3CCCCC3)nccn2c1=O)Nc1ccc(Cl)cc1F | 4.94 | -2.75
6 | COc1ccc(NC(=O)Cn2nc3nc(N4CCCCCC4)ccn3c2=O)cc1Cl | -1.58 | -10.88
7 | COc1cccc(-n2ccn3c(SCc4ccccc4C)nnc3c2=O)c1 | 11 | -3.45
8 | O=C1CCCN1c1ccc(Cn2nc3ccc(-c4ccccc4)nn3c2=O)cc1 | -3.3 | -6.97
9 | COC(=O)c1ccc(NC(=O)Cn2nc3ccc(S(=O)(=O)c4ccccc4)nn3c2=O)cc1 | -1.97 | -13.66
10 | CCc1ccccc1Sc1nccn2c(=O)n(CC(=O)Nc3cc(Cl)c(OC)cc3OC)nc12 | -16.84 | -7.56
11 | O=C(Cn1nc2c3cc(-c4ccc(F)cc4)nn3ccn2c1=O)NCc1ccccc1Cl | 7.18 | -0.1
12 | CCOc1ccccc1NC(=O)Cn1nc2c3cc(-c4ccc(OC)cc4)nn3ccn2c1=O | 2.23 | 5.35
13 | CC(C)c1nnc2c(=O)n(CC(=O)Nc3ccc(C#N)cc3)c3ccccc3n12 | -0.41 | -7.65
14 | O=C(CSc1nnc2c(=O)n(-c3cccc(F)c3)ccn12)c1ccc(F)cc1 | 5.39 | 1.51
15 | COC(=O)c1cccc(NC(=O)Cn2nc3ccc(-c4ccccc4)nn3c2=O)c1 | -7.92 | -13.96
16 | Cc1ccc(NC(=O)Cn2nc3c(N4CCCC(C)C4)nccn3c2=O)cc1C (stereo not drawn) | -5.07 | -2.82
17 | Cc1cc(C)cc(NC(=O)CSc2nnc3c(=O)n(-c4ccc(Br)cc4)ccn23)c1 | 9.26 | -3.09
18 | COc1ccc(NC(=O)Cn2nc3c(Sc4cccc(F)c4)nccn3c2=O)cc1Cl | 6.9 | -7.48
19 | CC(C)(C)OC(=O)CN(c1ccc2c(c1)OCCO2)S(=O)(=O)c1ccc2nncn2c1 | 6.06 | -4.04
20 | COc1ccc(N(Cc2ccc(F)cc2)S(=O)(=O)c2ccc3nncn3c2)cc1 | -7.56 | -2.8
21 | CCCCN(C)C(=O)CSc1nnc2c(=O)n(Cc3ccc(F)cc3)ccn12 | 7.74 | -2.27
22 | CCc1ccccc1NC(=O)Cn1nc2n(C)c(=O)c3c(c(-c4ccccc4)cn3C)n2c1=O | 6.44 | -11.71
23 | COC(=O)c1ccccc1NC(=O)Cn1nc2c(Oc3cccc(OC)c3)nccn2c1=O | -4.11 | -21.29
24 | COc1ccc(N2CCN(C(=O)Cn3nc4c(Sc5cccc(C)c5)nccn4c3=O)CC2)cc1 | 0.43 | -16.62
25 | O=C(CSc1nnc2c(=O)n(-c3cccc(F)c3)ccn12)Nc1ccc(Br)cc1 | 17.12 | -2.48

Row | SMILES | Inhibition (Staphylococcus aureus) [%] | Inhibition (Escherichia coli) [%]
26 | Cc1cc2nn(CC(=O)NCc3ccc4c(c3)OCO4)c(=O)n2c(Nc2ccccc2C)n1 | 0.76 | -4.19
27 | CCOc1ccccc1NC(=O)Cn1nc2c(Sc3ccccc3)nccn2c1=O | -2.46 | -5.85
28 | CCC(Sc1nnc2c(=O)n(-c3ccc(C)c(C)c3)ccn12)C(=O)Nc1ccccc1C (stereo not drawn) | 13.17 | -4.12
29 | Cc1cccc(Oc2nc3ccccc3n3c(=O)n(CC(=O)NCc4ccco4)nc23)c1C | 3.87 | -6.2
30 | Cc1ccc(CN(c2ccc(F)cc2)S(=O)(=O)c2ccc3nnc(C)n3c2)cc1 | -8.78 | -18.59
31 | Cc1cccc(NC(=O)CSc2nnc3c4cc(-c5ccc(F)cc5)nn4ccn23)c1C | -11.28 | -13.99
32 | Cc1nnc2ccc(S(=O)(=O)N(Cc3cccc(F)c3)c3cc(F)cc(F)c3)cn12 | 9.82 | -6.06
33 | Cc1ccc(CNC(=O)Cn2nc3c(Sc4cccc(F)c4)nccn3c2=O)cc1 | -7.34 | -12.92
34 | Cc1cccc(C)c1NC(=O)Cn1nc2c(Sc3cccc(F)c3)nccn2c1=O | 9.75 | -2.6
35 | O=c1c2nn(Cc3cccc([N+](=O)[O-])c3)c(=O)n2ccn1-c1ccccc1 | -0.55 | -2.06
36 | COc1ccc(-c2cc3c4nnc(SCC(=O)Nc5cccc(C)c5C)n4ccn3n2)cc1 | -11.43 | -10.61
37 | COc1ccc(-c2cc3c4nnc(SCC(=O)NCc5ccccc5Cl)n4ccn3n2)cc1 | -4.22 | -7.58
38 | Cc1ccccc1Oc1nc2ccccc2n2c(=O)n(CC(=O)Nc3cccc(C(F)(F)F)c3)nc12 | 7.78 | 2.27
39 | COc1ccc(NC(=O)Cn2nc3ccc(SC4CCCCC4)nn3c2=O)cc1OC | 3.6 | -2.79
40 | COc1cccc(-n2ccn3c(SCC(=O)c4ccc(OC)c(OC)c4)nnc3c2=O)c1 | 10.14 | 2.93
41 | O=C(Cn1nc2c(SC3CCCCC3)nccn2c1=O)Nc1ccc(F)c(Cl)c1 | -11.33 | -12.19
42 | CCc1ccc(N(Cc2cc(F)cc(F)c2)S(=O)(=O)c2cccn3c(C)nnc23)cc1 | -13.36 | -0.39
43 | CC(C)c1nnc2c(=O)n(CC(=O)Nc3ccc4c(c3)OCO4)c3ccccc3n12 | -1.02 | -3.49
44 | Cc1ccc(Cl)cc1NC(=O)CSc1nc2ccccc2n2c(C)nnc12 | -8.21 | -3.62
45 | C=Cc1ccc(CN(c2ccc(C(C)C)cc2)S(=O)(=O)c2cccn3c(C)nnc23)cc1 | -12.1 | 1.96
46 | Cc1cc2nn(CC(=O)Nc3cc(F)ccc3F)c(=O)n2c(Nc2ccc(C)c(F)c2)n1 | 0.88 | -8.4
47 | CC(C)Cn1c(=O)c2sccc2n2c(=O)n(Cc3ccccc3Cl)nc12 | 2.13 | -6.09
48 | CCOc1ccc(-n2ccn3c(SCC(=O)c4ccc(C)cc4C)nnc3c2=O)cc1 | 6.78 | -6.14
49 | COc1cc(NC(=O)Cn2nc3ccc(SC(C)C)nn3c2=O)cc(OC)c1 | -7.38 | -2.23
